Experimental findings from PubChem BioAssay are described below.

Unmarked numbers belong to inactive results. For some of these results: Entries with a potency or affinity are not part of this list. Activity calls are given as the source filed them. Unless noted, the rule behind the calls is not given here.

Assay [1] is described as follows: antimalarial activity against Dd2 strain (AID 2302;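 active = growth inhibition above 50% at the single 2 µM test dose, taken to imply half-maximal potency below 2 µM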;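 note: 0% = DMSO untreated growth and 100% = chloroquine plus artemisinin killed control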). The settings on record: P. falciparum Dd2 in RBCs, LDH growth readout, 72 h; at 2 µM; hits give high values.
Assay [2] can be described thus: HepG2 cytotoxicity, primary screen, cytotoxicity control for P. falciparum antimalarial project, cell-based, ATP luminescence (AID 2303;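 active = inhibition above 50%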;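 note: 0% = DMSO wells and 100% = digitonin-killed cells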). The conditions noted are these: HepG2 viability, 24-48 h, at 10 µM, hits give high values.
For assay [3], the target named is L-lactate dehydrogenase (Plasmodium falciparum (isolate CDC / Honduras)) (UniProt Q27743). The assay is described as follows: PfLDH activity inhibition – cell lysate, 3D7 strain, counter-screen for P. falciparum growth inhibition project (AID 2304).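 Note: 0% = vehicle and 100% = reference inhibitor.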 The conditions noted are these: P. falciparum 3D7 crude extract, LDH APAD/NBT absorbance; at 2 µM; hits give high values.
L-lactate dehydrogenase (Plasmodium falciparum (isolate CDC / Honduras)), sequence (Q27743 whole entry, looked up): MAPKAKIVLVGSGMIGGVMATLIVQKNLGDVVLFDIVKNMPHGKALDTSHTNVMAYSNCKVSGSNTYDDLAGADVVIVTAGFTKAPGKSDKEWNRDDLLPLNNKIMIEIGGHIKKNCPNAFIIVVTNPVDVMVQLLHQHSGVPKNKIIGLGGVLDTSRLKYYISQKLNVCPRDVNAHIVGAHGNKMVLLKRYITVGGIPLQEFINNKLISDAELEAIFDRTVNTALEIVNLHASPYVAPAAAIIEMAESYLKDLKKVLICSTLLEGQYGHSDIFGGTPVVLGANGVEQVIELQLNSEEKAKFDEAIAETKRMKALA

A short description of assay [4]: inhibition of 3D7 malaria parasite growth – strain 3D7 (AID 2306).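 Note: 0% = DMSO wells and 100% = chloroquine plus artemisinin control wells.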 The settings on record: P. falciparum 3D7 erythrocytic growth, LDH absorbance, 72 h; at 2 µM; hits give high values.
Assay [5] addresses Calcium-dependent protein kinase 1 (Plasmodium falciparum (isolate 3D7)) (UniProt P62344). The assay can be described thus: PfCDPK1 kinase inhibitors, biochemical, TCAMS library (AID 1159585; cut-off not given, nearly all actives have IC50 up to about 0.98 µM;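 note: inhibitors leave more ATP so luminescence rises with inhibition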). The settings on record: recombinant PfCDPK1, Kinase-Glo ATP depletion luminescence.
Assay [6] has as its target Plasmodium falciparum protein kinase 6 (PK6, PF3D7_1337100) (UniProt Q8IDW1). The assay is described as follows: PfPK6 kinase inhibitors, biochemical, TCAMS library (AID 1159586). The settings on record: recombinant PfPK6, Kinase-Glo ATP depletion luminescence.
For assay [7], the target named is Protein kinase 7 (PK7), Plasmodium falciparum 3D7 (PF3D7_0213400) (UniProt Q7YTF7). The assay can be described thus: inhibition of Plasmodium PK7 catalytic activity – biochemical, TCAMS antimalarial set, Kinase-Glo luminescence (AID 1159587). The settings on record: recombinant PfPK7, Kinase-Glo ATP depletion luminescence.
Protein kinase 7 (PK7), Plasmodium falciparum 3D7 (PF3D7_0213400), sequence (Q7YTF7 1-343): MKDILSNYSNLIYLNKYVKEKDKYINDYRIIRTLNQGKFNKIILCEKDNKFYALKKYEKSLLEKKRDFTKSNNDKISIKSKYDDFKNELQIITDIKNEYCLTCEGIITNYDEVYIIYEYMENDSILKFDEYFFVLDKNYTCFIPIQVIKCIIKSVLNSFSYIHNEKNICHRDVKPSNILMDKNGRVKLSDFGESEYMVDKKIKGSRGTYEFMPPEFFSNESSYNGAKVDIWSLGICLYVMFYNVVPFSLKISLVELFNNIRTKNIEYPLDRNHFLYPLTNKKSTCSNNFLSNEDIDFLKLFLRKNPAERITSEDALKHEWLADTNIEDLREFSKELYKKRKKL
Assay [8] addresses Calcium-dependent protein kinase 4 (Plasmodium falciparum (isolate 3D7)) (UniProt Q8IBS5). The assay can be described thus: PfCDPK4 kinase inhibitors, biochemical, TCAMS library (AID 1159588; cut-off not given, nearly all actives have IC50 up to about 0.91 µM). The conditions noted are these: recombinant PfCDPK4, Kinase-Glo ATP depletion luminescence.

Plasmodium falciparum protein kinase 6 (PK6, PF3D7_1337100), sequence (Q8IDW1 1-305): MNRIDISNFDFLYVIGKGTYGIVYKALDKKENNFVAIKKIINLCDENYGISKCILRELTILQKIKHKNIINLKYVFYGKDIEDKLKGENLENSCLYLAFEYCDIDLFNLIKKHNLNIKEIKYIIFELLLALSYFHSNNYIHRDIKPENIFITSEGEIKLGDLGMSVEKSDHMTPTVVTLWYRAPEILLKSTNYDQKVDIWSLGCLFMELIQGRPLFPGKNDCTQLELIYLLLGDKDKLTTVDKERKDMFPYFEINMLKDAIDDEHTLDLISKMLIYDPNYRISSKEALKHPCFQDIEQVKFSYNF
Calcium-dependent protein kinase 1 (Plasmodium falciparum (isolate 3D7)), sequence (P62344 whole entry, looked up): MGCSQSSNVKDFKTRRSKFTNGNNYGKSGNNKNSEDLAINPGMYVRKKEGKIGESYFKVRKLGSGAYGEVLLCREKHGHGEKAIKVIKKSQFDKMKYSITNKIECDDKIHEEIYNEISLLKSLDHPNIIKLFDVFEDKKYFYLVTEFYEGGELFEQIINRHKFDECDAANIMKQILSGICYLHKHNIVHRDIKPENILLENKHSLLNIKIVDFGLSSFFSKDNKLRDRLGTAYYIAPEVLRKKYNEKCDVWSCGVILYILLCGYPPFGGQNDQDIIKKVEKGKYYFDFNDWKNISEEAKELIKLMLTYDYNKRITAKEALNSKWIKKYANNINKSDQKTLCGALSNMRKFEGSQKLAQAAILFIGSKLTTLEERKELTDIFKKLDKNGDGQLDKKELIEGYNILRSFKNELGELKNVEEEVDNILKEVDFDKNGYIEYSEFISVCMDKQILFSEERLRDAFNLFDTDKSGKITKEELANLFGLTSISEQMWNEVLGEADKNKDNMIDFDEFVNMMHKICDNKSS
Calcium-dependent protein kinase 4 (Plasmodium falciparum (isolate 3D7)), sequence (Q8IBS5 whole entry, looked up): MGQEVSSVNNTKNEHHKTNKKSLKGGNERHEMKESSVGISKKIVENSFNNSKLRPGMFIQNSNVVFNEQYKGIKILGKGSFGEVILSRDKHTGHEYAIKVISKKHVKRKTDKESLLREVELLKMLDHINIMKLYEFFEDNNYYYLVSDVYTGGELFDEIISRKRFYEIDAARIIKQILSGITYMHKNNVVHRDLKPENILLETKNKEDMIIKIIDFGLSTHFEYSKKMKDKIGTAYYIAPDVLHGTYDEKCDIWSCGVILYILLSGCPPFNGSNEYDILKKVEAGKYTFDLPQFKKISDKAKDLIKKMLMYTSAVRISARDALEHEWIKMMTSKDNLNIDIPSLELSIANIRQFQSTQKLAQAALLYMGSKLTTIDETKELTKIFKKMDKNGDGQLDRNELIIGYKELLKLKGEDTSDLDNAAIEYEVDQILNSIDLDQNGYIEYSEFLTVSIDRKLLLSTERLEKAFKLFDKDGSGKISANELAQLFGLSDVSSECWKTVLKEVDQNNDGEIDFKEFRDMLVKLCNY

Regarding `Cc1ccc(NC(=O)Nc2ccc(Cl)c(C(F)(F)F)c2)cc1-c1ccc(C(=O)Nc2ccncc2)cc1`, the growth inhibition in assay [1] and in assay [4] was 99% (active) each time. Further, the inhibition was 77% (active) in assay [2] and 3% in assay [3]. For the same compound, the result in assay [5], in assay [6], in assay [7] and in assay [8] was inactive.

Regarding `N#Cc1ccc(N[C@@H](CC2CCCCC2)C(=O)N[C@@H]2CCCc3ccccc32)c2ccccc12`, the growth inhibition in assay [1] and in assay [4] was 99% (active) in each case. The values for the inhibition in assay [2] and in assay [3] were 12% and -5%, respectively. The result in assay [5], in assay [6], in assay [7] and in assay [8] was inactive.

In the case of `NC(=O)c1cccc(C(=O)Nc2ccc(-c3cccc(-c4nc5ccc(F)cc5[nH]4)c3)cc2)c1`, the results for the growth inhibition in assay [1] and in assay [4] were 5% and 94% (active), respectively. In addition, the inhibition in assay [2] is 45%; in assay [3], -5%. The outcome in assay [5], in assay [6], in assay [7] and in assay [8] was inactive.

As for `CN(C)c1cccc2c(S(=O)(=O)Nc3cccc(CCN4CCC(N5CCCCC5)CC4)c3)cccc12`, the growth inhibition was 54% (active) in assay [1] and 98% (active) in assay [4]. Also, the results for the inhibition in assay [2] and in assay [3] were 41% and -2%, respectively. Moreover, the outcome in assay [5], in assay [6], in assay [7] and in assay [8] was inactive.

`CN1CCC(c2csc3ccc(NC(=O)Nc4ccc(-c5ccncc5)c5ccccc45)cc23)CC1`: the growth inhibition in assay [1] was 71% (active); in assay [4], 98% (active). Further, the inhibition in assay [2] was 8%; in assay [3], 0%. In addition, the outcome in assay [5], in assay [6], in assay [7] and in assay [8] was inactive.

Take `Cc1ccc2nc(/N=C(\N)NC(=O)NC3CCCCC3)nc(C)c2c1`: the growth inhibition was 94% (active) in assay [1] and 99% (active) in assay [4]. The inhibition in assay [2] was 8%; in assay [3], 0%. The outcome in assay [5], in assay [6], in assay [7] and in assay [8] was inactive.

Turning to `CCN1CCC(N(CCCCCCc2ccc(C(F)(F)F)cc2)C(=O)Cn2c(CCc3cccc(F)c3F)cc(=O)c3ccccc32)CC1`, the growth inhibition is 82% (active) in assay [1] and 88% (active) in assay [4]. The inhibition was 32% in assay [2] and -7% in assay [3]. Also, the result in assay [5], in assay [6], in assay [7] and in assay [8] was inactive.

As for `COCCN1CCN(Cc2ccc(-c3ccc(-c4nc5ccc(F)cc5[nH]4)cc3)cc2)CC1`, the growth inhibition is 99% (active) in assay [1] and 101% (active) in assay [4]. Besides, the inhibition in assay [2] was 25%; in assay [3] it was -2%. Besides, the result in assay [5], in assay [6], in assay [7] and in assay [8] was inactive.

With `CN1CCN(c2ccnc3ccc(NC(=O)Nc4ccc5c(c4)CCC5=O)cc23)CC1`, the growth inhibition in assay [1] is 67% (active); in assay [4], 100% (active). For the same compound, the values for the inhibition in assay [2] and in assay [3] were 8% and 0%, respectively. Further, the outcome in assay [5], in assay [6], in assay [7] and in assay [8] was inactive.

Take `COc1ccccc1C1CN(Cc2coc3ccccc3c2=O)Cc2ccccc2O1` (stereo not given): the growth inhibition in assay [1] is 61% (active); in assay [4], 87% (active). Also, the inhibition in assay [2] was 4%; in assay [3], 2%. Moreover, the result in assay [5], in assay [6], in assay [7] and in assay [8] was inactive.

As to `NC(N)=NC(=O)Nc1cc(Cl)c(Cl)c(Br)c1`, the growth inhibition in assay [1] and in assay [4] was 99% (active) throughout. The values for the inhibition in assay [2] and in assay [3] were 16% and -2%, respectively. For the same compound, the result in assay [5], in assay [6], in assay [7] and in assay [8] was inactive.

On to `CC(C)CCN1CCCN(Cc2ccc(C(=O)Nc3ccc(F)c(F)c3)cc2)CC1`, for which the growth inhibition was 27% in assay [1] and 88% (active) in assay [4]. Also, the inhibition in assay [2] was 36%; in assay [3], 5%. In addition, the outcome in assay [5], in assay [6], in assay [7] and in assay [8] was inactive.

With `COc1ccccc1NC(=O)Nc1ccc(-c2ccc(-c3nc4c(C)cccc4[nH]3)s2)cc1`, the figures for the growth inhibition in assay [1] and in assay [4] were 99% (active) and 100% (active), respectively. For the same compound, the inhibition in assay [2] was 71% (active); in assay [3], 0%. The outcome in assay [5], in assay [6], in assay [7] and in assay [8] was inactive.

On to `CCNc1cc(C)nc(Nc2ccccc2)n1`, for which the figures for the growth inhibition in assay [1] and in assay [4] were 8% and 92% (active), respectively. Moreover, the inhibition in assay [2] was 16%; in assay [3], -1%. Also, the result in assay [5], in assay [6], in assay [7] and in assay [8] was inactive.

Consider `N#Cc1ccc(-c2ccc3nc(N4CCCN(C5CCC5)CC4)ccc3c2)cc1`, for which the growth inhibition was 14% in assay [1] and 96% (active) in assay [4]. Further, the results for the inhibition in assay [2] and in assay [3] were 36% and -2%, respectively. The result in assay [5], in assay [6], in assay [7] and in assay [8] was inactive.

With `Cc1cc(NCCC(=O)NCCOc2ccccc2)nc(NCc2ccccc2C)n1`, the growth inhibition in assay [1] was 29%; in assay [4], 92% (active). For the same compound, the inhibition in assay [2] is 17%; in assay [3] it was 0%. Further, the result in assay [5], in assay [6], in assay [7] and in assay [8] was inactive.

For `Cc1cc2c(cc1C(F)(F)F)N(C(=O)Nc1cc(C(=O)NC3CCN(Cc4ccccc4)C3)cc(C(F)(F)F)c1)CC2` (stereo not given), the growth inhibition in assay [1] is 97% (active); in assay [4] it was 101% (active). Moreover, the inhibition in assay [2] was 22%; in assay [3] it was 0%. Besides, the result in assay [5], in assay [6], in assay [7] and in assay [8] was inactive.

Turning to `COc1cc(C(=O)NCCCN2CCN(c3cc(Cl)ccc3OC)CC2)ccc1-c1nc2cc(Cl)c(Cl)cc2[nH]1`, the growth inhibition is 99% (active) in assay [1] and 102% (active) in assay [4]. In addition, the inhibition in assay [2] is 12%; in assay [3], -3%. In addition, the result in assay [5], in assay [6], in assay [7] and in assay [8] was inactive.

For `N#Cc1ccc(CN2CCCN(c3ccc(NC(=O)c4ccc(F)cc4)cc3)CC2)cc1`, the growth inhibition was 61% (active) in assay [1] and 90% (active) in assay [4]. The inhibition in assay [2] was 12%; in assay [3], -2%. Besides, the outcome in assay [5], in assay [6], in assay [7] and in assay [8] was inactive.

On to `O=C(N[C@@H](Cc1ccccc1)C(=O)NC1CCCc2ccccc21)c1ccc(O)c(-c2cccc(C(F)(F)F)c2)c1` (stereo not given in full), for which the growth inhibition in assay [1] was 41%; in assay [4] it was 91% (active). In addition, the figures for the inhibition in assay [2] and in assay [3] were -2% and -1%, respectively. Moreover, the result in assay [5], in assay [6], in assay [7] and in assay [8] was inactive.
